Data on 61 sequences can be found in the supplement of paper PMC11417369.

± gives the standard deviation of the averaged measurements. The full ranking holds about 25,000 sequences; the median of “ln(normalized median fluorescence intensity)” is about 10, and the highest 2% start at about 12. This is one part of a sample in which the highest values are shown more often than they occur.

This test has as its system PfAP2-G AP2 domain (GST-tagged). The experiment in a line: gcPBM binding intensity (ln(normalized median fluorescence intensity)); higher = stronger DNA binding. The gist of the method: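 An Agilent 4 × 180k array carrying primer-extended double-stranded 36-bp intergenic genomic probes and negative controls received GST-tagged P. falciparum DNA-binding domains expressed in E. coli, about 25 μg on average, for 1 h. The binding buffer contained 1× PBS, 1% milk, 0.2 mg/ml BSA, 0.5% salmon testes DNA and 0.03% Triton X-100. Binding intensity is the top Masliner-normalised natural-log median intensity across replicate spots of either probe orientation, read after Alexa488 anti-GST antibody staining and a 488 nm scan.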
Regarding “TAATTGTACGCCAATACACACAGAATTAGAATGTAG [CACACA_site102]”, the “gcPBM binding intensity (ln)” value turned out to be 11.8 ± 1.3.

With “ATATATATATACATATGTACATATATATTTATACAT [XGTACX_site2463]”, the “gcPBM binding intensity (ln)” value was determined as 11 ± 0.58.

Turning to “ATTATATATACATATACACACATACGTACATACATA [CACACA_site9194]”, the “gcPBM binding intensity (ln)” value came to 11.5 ± 0.93.

With “GAACCGTGCAAATGTTGTACACTTTAAAAATATTCT [XGTACX_site4488]”, the “gcPBM binding intensity (ln)” value was 11.6 ± 0.84.

In the case of “TATATTACTTTGTGTTGTACGGAAATATATATATAT [XGTACX_site4309]”, the “gcPBM binding intensity (ln)” value came out at 11.3 ± 0.94.

With “TAATTATTTTTATATTGTACAATATGTAAATATATA [XGTACX_site592]”, the “gcPBM binding intensity (ln)” value is 10.8 ± 0.58.

Consider “TAAAAAAAATACAAAAGTACACAAAATTATACGTTA [XGTACX_site4656]”, for which the “gcPBM binding intensity (ln)” value came to 11.5 ± 0.96.

Take “CGAATATATTCTAGACGTACTATATAATATATATAT [XGTACX_site4953]”: the “gcPBM binding intensity (ln)” value turned out to be 11.1 ± 0.69.

On to “ATAAATATACCAATCGGTACACATTTATACAAACAA [XGTACX_site7484]”, for which the “gcPBM binding intensity (ln)” value worked out at 11 ± 0.64.

Regarding “ACTATTTTCTTCAAAACATGCACCACATAAACATAA [TGCATGCA_site200]”, the “gcPBM binding intensity (ln)” value was 10.6 ± 0.51.

“AATTATTTTAAATATTGTACTATTACAGAATGGTGT [XGTACX_site5693]”: the “gcPBM binding intensity (ln)” value is 11 ± 0.56.

On to “TATTTACATTTTAGTAGTACATATATGTATATATAT [XGTACX_site6839]”, for which the “gcPBM binding intensity (ln)” value turned out to be 11.3 ± 0.79.

With “TATATATACATATACACACACACACCCATATATATA [CACACA_site2246]”, the “gcPBM binding intensity (ln)” value was 10.1 ± 0.2.

On to “ATATTATCACAAGGTGGTACACAAAAAAAAAAAAAA [XGTACX_site8224]”, for which the “gcPBM binding intensity (ln)” value worked out at 11.4 ± 0.95.

With “GTAAATAATAAACACCGTACATGGTATAATTCAATG [XGTACX_site3655]”, the “gcPBM binding intensity (ln)” value is 10.7 ± 0.33.

Take “TCCTTTCTTTTTTAAACATGCATATGTAATATAAAT [TGCATGCA_site979]”: the “gcPBM binding intensity (ln)” value worked out at 10 ± 0.26.

Regarding “AATATACACCCGTGTACACAAATATTTACAAAACGT [CACACA_site4786]”, the “gcPBM binding intensity (ln)” value came to 11.7 ± 1.1.

In the case of “TAAAAATGGGAGGGGTGTACTACACAATAAAATTAT [XGTACX_site5641]”, the “gcPBM binding intensity (ln)” value was found to be 11.6 ± 0.95.

As to “TATTTTGTTTTAAAAGTACACACTTTTAATTAGATT [CACACA_site1180]”, the “gcPBM binding intensity (ln)” value worked out at 11.5 ± 1.

“CCATATATTTGGTATAGTACTTTTTATTTTATTTCA [XGTACX_site8933]”: the “gcPBM binding intensity (ln)” value worked out at 11.1 ± 0.5.

Consider “ATTTTTTTACTGCAACCATATTTTTCCCTTTTATTC [CACACA_negctrl_site1282]”, for which the “gcPBM binding intensity (ln)” value came out at 10.12 ± 0.085.

Take “AAAATTCATCCAACAAGTACATAAATATAATATTAT [XGTACX_site4596]”: the “gcPBM binding intensity (ln)” value came out at 11.3 ± 0.79.

Take “TTATTCATTTCGAAAAGTACAAATTCTGTTTATTAT [XGTACX_site6892]”: the “gcPBM binding intensity (ln)” value is 11.1 ± 0.71.

“CATACACCCATACATACACACATACATATATATATA [CACACA_site8591]”: the “gcPBM binding intensity (ln)” value is 10.2 ± 0.11.

As to “ATATATACCTATATTACACACTTCTTATTCTAAGAA [CACACA_site7421]”, the “gcPBM binding intensity (ln)” value came to 9.865 ± 0.092.

For the sequence “TATACAAAATATTTTACACACACATATATATACATA [CACACA_site2616]”, the “gcPBM binding intensity (ln)” value was 10.01 ± 0.057.

Consider “AATTTTGTTAAAAGGACACACAATTCAATATATTAA [CACACA_site647]”, for which the “gcPBM binding intensity (ln)” value stood at 11.1 ± 0.73.

For the sequence “TGTAGTTTTTATTTATGTACGCATAACATAATTTAA [XGTACX_site104]”, the “gcPBM binding intensity (ln)” value was 11.6 ± 0.7.

Consider “ATAAGGAAGGGATGCACACAAAAGGGTACATAAGAA [CACACA_site4006]”, for which the “gcPBM binding intensity (ln)” value came to 11.4 ± 0.71.

For the sequence “TACAAATTAATATGTACACACAAATATATATATATA [CACACA_site1977]”, the “gcPBM binding intensity (ln)” value was found to be 11.4 ± 0.87.

For “CACTTTATACGTAATTGTACTTTTTCTTTTTTTTAT [XGTACX_site3175]”, the “gcPBM binding intensity (ln)” value came to 11.5 ± 0.86.

Take “TAAAATTTAAAAAGGTGTACACTATAAATTAAAATA [XGTACX_site2081]”: the “gcPBM binding intensity (ln)” value was determined as 11.7 ± 0.95.

Turning to “TATATATATATGTGTACACAATTTATCTGTATTTAT [CACACA_site5945]”, the “gcPBM binding intensity (ln)” value turned out to be 11.8 ± 0.93.

Turning to “ATAAATAAATTTATACGTACACATAATATATATATA [XGTACX_site4634]”, the “gcPBM binding intensity (ln)” value stood at 11.6 ± 0.89.

Regarding “TGCACAAAGTTATGCACACACCTAAAATTAATTTTT [CACACA_site7385]”, the “gcPBM binding intensity (ln)” value was 10.05 ± 0.071.

“ATATATTTATATTTGTGTACATATTTATTATATTTA [XGTACX_site404]”: the “gcPBM binding intensity (ln)” value came out at 11.5 ± 0.67.

As for “ATATAAAAAAATTGCACACATAAATATATACATATA [CACACA_site1218]”, the “gcPBM binding intensity (ln)” value was 10.12 ± 0.064.

For “TTCTTTTTAAATATACTAATTATGTATAAAACAGAA [GTGCAC_negctrl_site131]”, the “gcPBM binding intensity (ln)” value amounted to 9.94 ± 0.23.

In the case of “GCTATTTATTTATATTGTACTTTTTTTTTTTTTTTT [XGTACX_site3624]”, the “gcPBM binding intensity (ln)” value came out at 11.7 ± 1.1.

Turning to “TATATATTATTTAAAACACACAAAAAAAAAAATTAT [CACACA_site89]”, the “gcPBM binding intensity (ln)” value turned out to be 9.895 ± 0.021.

With “ATATATGTATATTTATGTACGTATTCCTGTATAGTC [XGTACX_site5763]”, the “gcPBM binding intensity (ln)” value was found to be 11.5 ± 0.85.

For the sequence “CAAAAGTAAGCACGCACACACAACATGAAATAAACT [CACACA_site6223]”, the “gcPBM binding intensity (ln)” value stood at 10.29 ± 0.078.

Consider “AATTAAAATAGTAATACACACTTCATAGGAAATGAT [CACACA_site5045]”, for which the “gcPBM binding intensity (ln)” value was determined as 9.83 ± 0.014.

Consider “ATTATATTTTTAAGTACACACATATAAATAAATATA [CACACA_site7682]”, for which the “gcPBM binding intensity (ln)” value worked out at 11.4 ± 1.

Turning to “GTACCTATTTCATACACACACACACCCAAACAAACA [CACACA_site976]”, the “gcPBM binding intensity (ln)” value came to 10.7 ± 0.51.

“TACATATTTTTTATATGTACATATTTTTTATGTGTA [XGTACX_site442]”: the “gcPBM binding intensity (ln)” value was 11.4 ± 0.77.

On to “TCTTTTAAACAGTACACACACACATATATATATATA [CACACA_site924]”, for which the “gcPBM binding intensity (ln)” value was 11.2 ± 0.69.

Consider “AAAATTATATATTATAGTACATAAAATTTTGATATA [XGTACX_site994]”, for which the “gcPBM binding intensity (ln)” value came out at 10.9 ± 0.56.

Consider “CGATACTTTAGGTGTACACAAATATACATGAATGAG [CACACA_site5189]”, for which the “gcPBM binding intensity (ln)” value is 11.6 ± 0.84.

With “AATAAATAAAGAAGTACACACATATATATATATATA [CACACA_site4314]”, the “gcPBM binding intensity (ln)” value was 11.7 ± 1.1.

Consider “TAAATAAATATATGTACACACACAAATATATACATA [CACACA_site8577]”, for which the “gcPBM binding intensity (ln)” value came to 11.4 ± 0.73.

As to “AATACATGAATATGTAGTACAGAAAAAAAAAATATA [XGTACX_site1945]”, the “gcPBM binding intensity (ln)” value came to 11.7 ± 0.95.

For “TTAATTAAATATTATACACACAAAAAAATAATTTTA [CACACA_site96]”, the “gcPBM binding intensity (ln)” value was 10 ± 0.16.

With “AAAGAAGGGGGGGGAAAAAAAAATAAAAGAGGAAAA [XGTACX_negctrl_site92]”, the “gcPBM binding intensity (ln)” value was determined as 11 ± 0.77.

As for “AATGAATAAATAAACACACACACATATATAAATATG [CACACA_site6160]”, the “gcPBM binding intensity (ln)” value came to 10.05 ± 0.014.

Turning to “GATAAAGTAAAAATATGTACATATATATTTTAAGTT [XGTACX_site6439]”, the “gcPBM binding intensity (ln)” value turned out to be 11.4 ± 0.78.

Consider “AGAAAATTAAAAAGAACACACAAATATATATATAAT [CACACA_site5896]”, for which the “gcPBM binding intensity (ln)” value was 10.045 ± 0.007.

For “ATGTACATTTTTTTCACACATACATTAATTTATGAG [CACACA_site5801]”, the “gcPBM binding intensity (ln)” value is 11.3 ± 0.87.

Take “ATGTATATATATATATGTACATATTTTTTATATGTA [XGTACX_site441]”: the “gcPBM binding intensity (ln)” value came out at 11.2 ± 0.81.

As for “TTTTTTTTTTTAAATTGTACTTATTTTATATTATAT [XGTACX_site1077]”, the “gcPBM binding intensity (ln)” value was found to be 11.4 ± 0.9.

For the sequence “GAAAAAAGAAAAAAAAGTACACACATGTATATTAAT [XGTACX_site5265]”, the “gcPBM binding intensity (ln)” value amounted to 11.5 ± 0.91.
